Screening data (PubChem)
Most compounds without a hit are left out; they make up all but 2.8% or so of the library.
MsrA act: bovine MsrA enzyme activators, primary screen, biochemical, absorbance, HTS. purified bovine MsrA, absorbance read-out. 360,000 compounds, 0.3% hits. Methionine sulfoxide reductase A (Bos taurus). activation, % at 10.6 µM. AID 602163, 2012; in the data active = activation above about 7.5%;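 note: 0% = vehicle and 100% = reference activator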
KLK7 zymogen act: proKLK7 zymogen activators, primary screen, biochemical, fluorescence intensity; activation, % at 7 µM; AID 652039, 2013; purified proKLK7, EDANS-DABCYL substrate fluorescence; 100% is mature enzyme control, 0% vehicle; 370,000 compounds, 0.9% hits; Kallikrein-7 (Homo sapiens), P49862;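 active = activation above the mean of all tested compounds plus 3 SD, computed per campaign excluding outliers beyond control limits, cut at about 13% in these data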
Target sequence (P49862 whole entry, looked up): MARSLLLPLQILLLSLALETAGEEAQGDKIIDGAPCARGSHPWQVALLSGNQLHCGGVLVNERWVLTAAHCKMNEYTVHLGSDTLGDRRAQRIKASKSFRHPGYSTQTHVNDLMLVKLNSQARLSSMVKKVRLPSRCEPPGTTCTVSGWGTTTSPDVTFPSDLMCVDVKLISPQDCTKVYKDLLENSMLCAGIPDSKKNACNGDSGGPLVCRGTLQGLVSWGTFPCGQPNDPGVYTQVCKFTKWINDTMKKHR
SMARCA2 act: SMARCA2 (BRM) function activators, primary screen, cell-based, luminescence, high throughput. AID 652017, 2013. MG213 cells, MMTV-luciferase reporter, dexamethasone, overnight. 370,000 compounds, 1% hits. activation, % at 9.1 µM; in the data active = activation above about 7.8%;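 note: 0% = vehicle wells and 100% = reference activator wells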
MsrA inhibitor: bovine MsrA enzyme inhibitors, primary screen, biochemical, absorbance, HTS. AID 651718, 2012. purified bovine MsrA, absorbance read-out. 360,000 compounds, 0.75% hits. inhibition, % at 15.5 µM. Methionine sulfoxide reductase A (Bos taurus); in the data active = inhibition above about 4.5%;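 note: 0% = vehicle wells with enzyme and 100% = reference inhibitor wells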
KLK7 act conf: proKLK7 zymogen activators, confirmation, biochemical, fluorescence intensity, triplicate; 3,200 compounds, 68% hits; purified proKLK7, EDANS-DABCYL substrate fluorescence; scaled: vehicle 0, mature enzyme 100; activation, % at 7 µM; shares compounds with KLK7 zymogen act;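 active = activation, as change over the incubation, above the mean of all tested compounds plus 3 SD, cut at about 13% in these data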
EDANS-DABCYL int: EDANS-DABCYL substrate optical interference, artefact control for kallikrein-7 zymogen activator project, biochemical, fluorescence intensity, high throughput | shares compounds with KLK7 zymogen act | no enzyme, 4 h; solvent 0%, active enzyme control 100% | activation, % at 7 µM | 3,200 compounds, 80% hits;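 active = activation above the all-compound mean plus 3 SD, ignoring values outside control-based bounds, cut at about 4.8% in these data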;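 note: value is the 4 h activation minus the activation read at time zero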
Active calls of the source: *; . = not tested or not shown.

SMILES	MsrA act	KLK7 zymogen act	SMARCA2 act	MsrA inhibitor	KLK7 act conf	EDANS-DABCYL int
O=[N+]([O-])c1ccc(OC[C@@H](O)CN2CCC(C(O)(c3ccccc3)c3ccccc3)CC2)c(Cl)c1	.	1	-2	.	.	.
CCOC(=O)C1=CCN(S(=O)(=O)c2ccc(C)cc2)C1c1ccc(CC)cc1 (stereo not given)	-7	1	-4	0	.	.
CCOC(=O)c1cnc2cc(C)ccn2c1=O	-7	0	0	3	.	.
COc1ccc(N2C3=C(C(=O)CC(C)(C)C3)C(c3cnn(C)c3)C3=C2CC(C)(C)CC3=O)cc1	-3	21*	0	0	-15	-10
O=C(Nc1cccc(C(=O)O)c1)/C(=C/c1cccc([N+](=O)[O-])c1)NC(=O)c1cccc(Br)c1	-9	-1	-1	0	.	.
COc1ccccc1NC(=O)OC[C@@H]1CSCCS(=O)(=O)N1	.	0	-5	-1	.	.
CCOC(=O)C1=CCN(S(=O)(=O)c2ccc(C)cc2)C1c1ccc(C(C)C)cc1 (stereo not given)	0	1	-3	0	.	.
COc1cc(/C=C2\SC(=Nc3ccc(O)cc3)NC2=O)cc(OC)c1OC	.	0	-3	0	.	.
CCOC(=O)Cc1c(C)c2ccc(N(CC)CC)cc2oc1=O	-1	76*	-2	2	-7	-26
O=C(N/N=C/c1cc2c(cc1Br)OCO2)c1c[nH]c2ccccc12	1	15*	-1	2	0	1
CCOC(=O)C1(C)C(=O)CC2c3nc4ccccc4cc3CN2C1=O (stereo not given)	-6	20*	-5	2	2	2
COC(=O)C1=C(C)N(CCCC(=O)O)C(=O)NC1c1cc2c(cc1[N+](=O)[O-])OCO2 (stereo not given)	-6	13*	1	1	13*	14*
Cc1noc(C)c1C(C)C1=CCCCC1 (stereo not given)	.	0	1	.	.	.
CCN1C(=O)c2cccc3c(S(=O)(=O)Nc4ccccc4OC)ccc1c23	-2	1	1	1	.	.
COC(=O)CC(=O)CSc1nc(C)cc(C)c1C#N	2	20*	-3	0	93*	91*
Cc1ccc(OCC(C)CN2CCC(C(O)(c3ccccc3)c3ccccc3)CC2)cc1 (stereo not given)	.	0	-6	.	.	.
CCOC(=O)c1ccccc1NC(=O)C1CC(=O)N(C(C)(C)C)C1 (stereo not given)	-2	0	0	-1	.	.
c1ccc2[nH]c(N3CCOCC3)nc2c1	-7	0	-1	-1	.	.
COc1ccc(S(=O)(=O)c2c(C)c(NS(=O)(=O)c3ccccc3)cc(C)c2O)cc1	-9	1	1	1	.	.
O=C(ONC(=O)C1C2C=CC(C2)C1C(=O)NOC(=O)c1ccccc1)c1ccccc1 (stereo not given)	-2	45*	1	0	0	-1
CCOc1ccc(C2C3=C(CCCC3=O)Nc3nc(C(F)(F)F)nn32)cc1OC (stereo not given)	-7	44*	-1	2	52*	58*
CCCc1cc(=O)oc2c3c(cc(OCC(=O)NCC4CCC(C(=O)O)CC4)c12)OC(C)(C)CC3 (stereo not given)	-4	-2	-2	0	.	.
Cc1cccc(C(=O)Nc2ccccc2C(=O)OCC(=O)Nc2ccc(C#N)cc2)c1	-1	17*	3	0	0	-1
CCCN(C)C1CN(Cc2cn(Cc3ccc(OC)cc3)nn2)S(=O)(=O)C1 (stereo not given)	-4	0	6	1	.	.
CCCCSc1nc2sc3c(c2c(=O)n1-c1ccc(OC)cc1)CCN(C)C3	-3	-3	-3	0	.	.
SMILES	MsrA act	KLK7 zymogen act	SMARCA2 act	MsrA inhibitor	KLK7 act conf	EDANS-DABCYL int
CCOC(=O)c1c(SCC(=O)Nc2nccs2)nc(C)c(C)c1C	-2	79*	4	1	61*	58*
O=S(=O)(Nc1ccc(-c2cn3cccnc3n2)cc1)c1ccccc1	-4	65*	-3	4	22*	22*
C=CCn1c(=N)c(C#N)cc2c(=O)n3ccccc3nc21	3	11	-4	2	.	.
COc1ccc(/C=N/NC(=O)c2nnn(-c3nonc3N)c2-c2cccs2)c(OC)c1	-3	68*	-2	4	-5	-21
O=C(CSc1nc2nc(-c3cccs3)cc(C(F)(F)F)c2c(=O)[nH]1)C(F)(F)F	-5	67*	0	2	278*	260*
O=S1(=O)c2ccc(N3CCC[C@H]3CO)cc2O[C@H]2CCN1C2	.	0	-1	.	.	.
C=C(C)Cn1c2ccc(NC(=O)NCC)cc2c(=O)n1C	-2	39*	-1	4	53*	58*
CSc1ncccc1C(=O)N1CCC(C)(C(=O)O)C1 (stereo not given)	2	0	-2	-1	.	.
COc1ccc(-c2ccnc3nc(/N=C/N(C)C)nn23)cc1	.	44*	0	4	66*	63*
COc1ncccc1-c1cnc2cccnn12	-1	34*	-3	3	58*	58*
COc1ccc(-c2cc(C(=O)OCC(=O)NC3CC3)c3ccccc3n2)cc1	-6	16*	-1	1	11	9.7*
Cc1ccc([C@@H]2C3COCC=C3C(C#N)=C(N)C2(C#N)C#N)o1 (stereo not given in full)	-2	13*	0	2	53*	50*
CCCCn1nnnc1SCC(=O)c1cc(Cl)ccc1OC	-2	0	2	0	.	.
COCCNC(=O)COC(=O)c1cc(-c2ccc(OC)cc2)nc2ccccc12	-1	137*	0	2	108*	119*
CC(=O)N1CCc2cc(Br)c(S(=O)(=O)NCc3ccc(Cl)cc3)cc21	.	0	-5	.	.	.
Cc1cc(CNC[C@H]2O[C@@H](n3cnc(C(N)=O)n3)[C@H](O)[C@@H]2O)c(C)n1-c1cccnc1	-5	0	-6	1	.	.
C[C@@H]1CN([C@@H](C)CO)C(=O)CCCn2nncc2CO[C@@H]1CN(C)S(=O)(=O)c1ccc(Oc2ccccc2)cc1	-3	0	-2	-1	.	.
Cc1cc(C(=O)Nc2cccc3ccccc23)oc1C	-2	0	3	0	.	.
CCOC(=O)CSc1nc2ccccc2n1CC(=O)NC(C)(C)C	-2	0	-1	-1	.	.
CCN1CC(CN(C)Cc2cn(-c3cccc(C)c3)nc2-c2cccc(F)c2)CC1=O (stereo not given)	-3	17*	-2	1	1	0
